Compounds with a hit are over-represented: about 0.95% of the library has one in this group of screens.
PrPC TRFRET: inhibitors of human cell surface prion protein PrPC | P04156 | TR-FRET read-out | inhibition, % at 13.8 µM | hit rate 0.43% among 370,000; in the data active = inhibition above about 24%; also: 0% = median of the test wells and 100% = reference compound wells
Sa RN4220 lethal: kills Staphylococcus aureus RN4220. S. aureus RN4220 growth, OD600, 16 h. inhibition, % (no concentration beside the values). hit rate 0.33% among 330,000. AID 1259311; in the data active = inhibition above about 85%;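 also: plate controls were untreated cells for no effect and reference antibiotic for full effect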
ugtP null kill: growth inhibition of S. aureus ugtP deletion strain. growth inhibition, % (no concentration beside the values). S. aureus RN4220 ugtP deletion, OD600 growth, 16 h. hit rate 0.54% among 330,000; in the data active = growth inhibition above about 68%;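 also: plate controls were untreated wells for no effect and antibiotic for full effect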
BJeLR lethal: BJeLR cell viability loss; BJeLR (HRASV12) viability, CellTiter-Glo ATP luminescence, 48 h; inhibition, % (concentration not given with the values); hit rate 0.17% among 300,000; in the data active = inhibition above about 50%
PrPC TRFRET cf: cell surface PrPC inhibition, TR-FRET confirmation | hit rate 65% among 1,500 | cell surface PrPC level | AID 743200 | shares compounds with PrPC TRFRET | inhibition, % at 13.8 µM; in the data active = inhibition above about 25%
LD9 tox: counter-screen for PrPc inhibitors: cytotoxicity in LD9 cells; shares compounds with PrPC TRFRET; luminescence viability; inhibition, % at 13.8 µM; hit rate 29% among 1,500; AID 743201; in the data active = inhibition above about 9.5%
An asterisk follows results filed as active; . = not tested or not shown.

SMILES | PrPC TRFRET | Sa RN4220 lethal | ugtP null kill | BJeLR lethal | PrPC TRFRET cf | LD9 tox
CC1CC(N(C(=O)c2ccc(Cl)cc2)c2ccccc2)c2ccccc2N1C(=O)c1ccco1 (configuration not stated) | 24.5* | -9.9 | -3.2 | -0.8 | 13.2 | -2.6
O=C(NCCc1cn2ccccc2n1)c1cc(COc2c(F)cccc2F)on1 | -2.1 | -1.8 | 0.3 | -1.6 | . | .
Cc1nnc(SCC(=O)Nc2ccc(C(N)=O)cc2)n1-c1ccccc1 | -0.2 | 2.3 | 2.3 | -2.9 | . | .
S=C(Nc1ccccc1)Nc1ccc(Br)cc1 | 24.6* | 0.7 | -12.3 | -0.3 | 19.8 | 4.8
NC(=O)c1nnn(Cc2cc(Cl)c(C(=O)c3ccc(Cl)cc3)c(Cl)c2)c1N | 34.6* | . | . | . | 27.7* | 7.3
COc1cccc(OC)c1C(=O)N[C@@H]1C(=O)N2[C@@H]1SC(C)(C)[C@@H]2C(=O)O | -1.3 | . | . | . | . | .
O=S(=O)(N=C(Nc1ccccn1)c1ccccc1)c1ccccc1 | . | 5.3 | -4.5 | . | . | .
COc1ccc(NC(=O)c2cc(-c3ccc(F)cc3C)n[nH]2)cc1OC | 25.0* | . | . | . | 12.8 | 7.5
COc1ccc(-c2csc(NC(=O)c3ccccc3NS(=O)(=O)c3ccc(F)c(F)c3)n2)cc1 | 31.9* | 89.3* | 85.3 | 16.2 | 44.1* | 38.1*
CCCc1nc(SCC(=O)Nc2nccs2)c2ccccc2n1 | 19.8 | 7.5 | -3.4 | -6.9 | . | .
CCOC(=O)c1oc2ccc(C=NO)c(Cl)c2c1C | . | 8.9 | -0.2 | . | . | .
S=C(Nc1ccccc1)Nc1cccc(Br)c1 | 3.0 | -9.2 | -24.0 | -4.0 | . | .
N#Cc1c(SC(C(=O)O)c2ccccc2)nc2c(c1-c1cccs1)CCCC2 (configuration not stated) | 52.1* | 17.1 | 14.3 | -1.6 | 52.2* | -8.9
CCN(CC(=O)Nc1c(F)cccc1F)C(=O)c1cc(-c2cccs2)nn1-c1ccccc1 | 24.6* | 0.9 | 8.2 | -0.1 | 28.1* | -8.2
CC(=O)O[C@H]1C(=O)[C@@]2(C)[C@H]([C@H](OC(=O)c3ccccc3)[C@]3(O)C[C@H](OC(=O)[C@H](O)[C@@H](NC(=O)c4ccccc4)c4ccccc4)C(C)=C1C3(C)C)[C@]1(OC(C)=O)CO[C@@H]1C[C@@H]2O | 34.9* | . | . | . | 24.1 | 2.9
Cc1ccc(S(=O)(=O)NN=C2CC(=O)CC(C)(C)C2)cc1[N+](=O)[O-] | . | 5.0 | 22.5 | . | . | .
CCCCCC(=O)N[C@@H](c1ccccc1)[C@@H](O)C(=O)O[C@H]1C[C@@]2(O)[C@@H](OC(=O)c3ccccc3)C3[C@](C)(C(=O)[C@H](OC(C)=O)C(=C1C)C2(C)C)[C@@H](O)C[C@H]1OC[C@@]31OC(C)=O (some centres not stated) | 18.8 | -2.0 | 0.5 | 27.5 | . | .
CC(C)(C)c1ccc(/C=C(\c2nc3ccccc3[nH]2)S(=O)(=O)c2ccccc2)cc1 | . | -1.8 | -5.5 | -1.2 | . | .
O=C(c1ccccc1)c1nn(-c2ccc(Cl)cc2)c(=O)cc1C(F)(F)F | -9.6 | 94.2* | 81.0 | 21.1 | . | .
COc1ccc(C(=O)Nc2sc3c(c2C#N)CCN(C(C)=O)C3)cc1 | -7.3 | 3.0 | 2.1 | 1.2 | . | .
CCc1ccccc1N(C)S(=O)(=O)c1ccc2[nH]cc(C(=O)N3CCc4ccccc43)c(=O)c2c1 | 100.4* | 8.7 | 16.7 | -0.4 | 3.8 | -4.8
COc1cccc(CNC(=O)c2ccc(S(=O)(=O)N3CCOCC3)cc2)c1 | -0.4 | 6.4 | 4.0 | . | . | .
COC(=O)Cc1c(C)c2ccc(O)c(CNCc3ccc(OC)c(OC)c3)c2oc1=O | 25.0* | -3.1 | 9.3 | 1.0 | 4.8 | -3.1
N#Cc1c(SCC(=O)Nc2nncs2)sc2c(O)cc(=O)[nH]c12 | 26.8* | . | . | 0.2 | 1.1 | -3.6
C#CCOCCOCCOCCNc1nc(N2CCN(C(=O)C(CCCCN)n3cc(CN)nn3)CC2)nc(N2CCN(C(=O)C(CCCCN)n3cc(C(N)C(C)CC)nn3)CC2)n1 (configuration not stated) | . | 7.3 | -4.2 | . | . | .
SMILES | PrPC TRFRET | Sa RN4220 lethal | ugtP null kill | BJeLR lethal | PrPC TRFRET cf | LD9 tox
O=C(CN1CCCCC1)Nc1c2c(nc3ccccc13)N(c1ccccc1)CC2 | 44.0* | 4.4 | 8.7 | 1.0 | 102.2* | 11.6*
Cc1nnc(SCC(=O)Nc2cc(C(N)=O)cc(C(N)=O)c2)n1-c1ccccc1 | 45.4* | 4.4 | 8.8 | -2.0 | 29.2* | -6.0
Cc1onc(-c2ccccc2Cl)c1C(=O)Nc1nnc(-c2ccc(Br)cc2)s1 | 26.3* | 22.3 | 17.9 | 3.4 | 40.6* | -4.7
COc1ccc(CN2Cc3cnnn3-c3ccccc3C2C#N)cc1 (configuration not stated) | 2.1 | . | . | . | . | .
CN1C(=O)C(C)(C)c2cc(S(=O)(=O)N3CCCC(C(=O)Nc4ccc(Cl)cc4)C3)ccc21 (configuration not stated) | 80.6* | 5.8 | 12.3 | 7.4 | 73.2* | 4.4
CCN1C(=O)CSC1=Nc1nccs1 | . | 0.4 | 0.9 | . | . | .
C1=C(CCNc2ncnc3c2[nH]c2ccccc23)CCCC1 | 39.9* | 32.0 | 34.6 | . | 39.7* | 22.2*
CC1NC(=S)N(C2CCCCC2)C1=O (configuration not stated) | -4.0 | 0.2 | 1.6 | -1.7 | . | .
N=C1C(c2nc3ccccc3s2)=C(O)CN1NC(=O)c1c[nH]c2ccccc12 | 26.3* | . | . | 1.9 | 34.4* | 5.5
Nc1[nH]c(C(=O)c2ccccc2)c(-c2cccc3ccccc23)c1C(=O)c1c(-c2ccccc2)[nH]c2ccccc12 | 2.9 | . | . | . | . | .
CCCc1ccc(Oc2cc(N3CCOCC3)nc(-c3ccccc3)n2)cc1 | . | -12.0 | 89.1* | . | . | .
O=C(COc1nsnc1N1CCOCC1)Nc1ccc([N+](=O)[O-])cc1 | -0.8 | 0.4 | -5.5 | -8.0 | . | .
COC(=O)[C@H](CC1(c2cn(S(=O)(=O)CC[Si](C)(C)C)c3ccccc23)C(=O)Nc2ccccc21)NC(=O)OC(C)(C)C (some centres not stated) | 46.7* | . | . | . | 59.0* | -1.3
CCOc1ccccc1NC(=O)Nc1ccccn1 | -5.4 | 4.3 | 4.5 | -5.3 | . | .
O=C(O)c1ccc(NC(=O)c2cccc(S(=O)(=O)Nc3ccc(C(=O)O)cc3)c2)cc1 | -8.1 | 4.4 | 1.2 | -5.0 | . | .
Cc1ccc(SC/C(O)=C(\C#N)c2nc3ccccc3s2)cc1 | -9.6 | . | . | -3.3 | . | .
O=C(NN=Cc1ccc([N+](=O)[O-])o1)C1CCCC1 | . | 19.9 | 7.8 | . | . | .
CC(=O)Nc1ccc2nc(NC(=O)c3ccco3)sc2c1 | 3.2 | 5.3 | 0.4 | 6.9 | . | .
CS(=O)(=O)N1CCN(c2ccccc2NC(=O)c2ccc([N+](=O)[O-])o2)CC1 | 7.2 | 99.8* | 87.6 | -1.5 | . | .
Cc1cc2cc(CNC(=O)c3ccc(S(=O)(=O)N(C)C)cc3)ccc2n1C | 53.6* | 12.3 | 4.4 | -9.0 | 36.4* | -4.3
CC(=NNC(=O)c1nn(C)cc1Br)c1cccc(NC(=O)C2CCCC2)c1 | . | -10.5 | 3.5 | . | . | .
CCCC(=O)Nc1c2c(nc3ccccc13)N(c1ccccc1)CC2 | . | 1.0 | 6.2 | 1.6 | . | .
OC[C@@H]1CN(Cc2ccc(Cl)cc2)C[C@H](n2cnc3c(NC4CCCC4)ncnc32)O1 | 28.2* | . | . | . | 34.8* | -5.4
CC(=NNC(=O)CC1N=C(Cc2ccccc2)NNC1=O)c1ccc(Cl)cc1Cl (configuration not stated) | . | 5.1 | 2.3 | . | . | .
